# Results taken from the supplement of paper PMC8728848.
# The entries come from a sample that favours the strongest signals as a whole.
# B1: Gal 8 (Mus musculus), Q9JL15 (protein)
# chain: MGGSHHHHHHGMASMLSLNNLQNIIYNPIIPYVGTITEQLKPGSLIVIRGHVPKDSERFQVDFQLGNSLKPRADVAFHFNPRFKRSSCIVCNTLTQEKWGWEEITYDMPFRKEKSFEIVFMVLKNKFQVAVNGRHVLLYAHRISPEQIDTVGIYGKVNIHSIGFRFSSASALPHTLGDLQSMETSALGLTQINRENIQKPGKLQLSLPFEARLNASMGPGRTVVIKGEVNTNARSFNVDLVAGKTRDIALHLNPRLNVKAFVRNSFLQDAWGEEERNITCFPFSSGMYFEMIIYCDVREFKVAINGVHSLEYKHRFKDLSSIDTLSVDGDIRLLDVRSW
# Tests used:
# Assay in all cases: glycan array binding signal (z-score within array); higher = stronger binding
# Conditions in all cases: glycan notation: IUPAC condensed, linker removed
# [1] = target: Fuc(a1-2)Gal(b1-3)GalNAc(b1-4)[Neu5Ac(a2-3)]Gal(b1-4)Glc
# How it was run: (§1)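 Arrays were curated from the Consortium for Functional Glycomics database, 3228 in total, and kept only where the protein sequence was available. Binding is expressed as a within-array Z-score. This score was averaged across arrays of the same protein sequence at different concentrations or buffers and across linkers, and negative values can be read as non-binding.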
# Fuc(a1-2)Gal(b1-3)GlcNAc = target: Fuc(a1-2)Gal(b1-3)GlcNAc
# How it was run: as §1
# Fuc(a1-2)Gal(b1-4)Glc = target: Fuc(a1-2)Gal(b1-4)Glc
# How it was run: as §1
# [2] = target: Fuc(a1-2)Gal(b1-4)GlcNAc6S
# How it was run: as §1
# [3] = target: Fuc(a1-2)Gal(b1-4)[Fuc(a1-3)]GlcNAc(b1-2)Man(a1-3)[Fuc(a1-2)Gal(b1-4)[Fuc(a1-3)]GlcNAc(b1-2)Man(a1-6)]Man(b1-4)GlcNAc(b1-4)[Fuc(a1-6)]GlcNAc
# How it was run: as §1
# [4] = target: Fuc(a1-2)[Gal(a1-3)]Gal(b1-3)GlcNAc
# How it was run: as §1
# [5] = target: Fuc(a1-2)[Gal(a1-3)]Gal(b1-3)GlcNAc(b1-2)Man(a1-3)[Fuc(a1-2)[Gal(a1-3)]Gal(b1-3)GlcNAc(b1-2)Man(a1-6)]Man(b1-4)GlcNAc(b1-4)GlcNAc
# How it was run: as §1
# [6] = target: Fuc(a1-2)[Gal(a1-3)]Gal(b1-4)Glc
# How it was run: as §1
# [7] = target: Fuc(a1-2)[Gal(a1-3)]Gal(b1-4)GlcNAc
# How it was run: as §1
# [8] = target: Fuc(a1-2)[Gal(a1-3)]Gal(b1-4)GlcNAc(b1-2)Man
# How it was run: as §1
# [9] = target: Fuc(a1-2)[Gal(a1-3)]Gal(b1-4)GlcNAc(b1-2)Man(a1-3)[Fuc(a1-2)[Gal(a1-3)]Gal(b1-4)GlcNAc(b1-2)Man(a1-6)]Man(b1-4)GlcNAc(b1-4)[Fuc(a1-6)]GlcNAc
# How it was run: as §1
# [10] = target: Fuc(a1-2)[Gal(a1-3)]Gal(b1-4)GlcNAc(b1-6)GalNAc
# How it was run: as §1
# [11] = target: Fuc(a1-2)[GalNAc(a1-3)]Gal(b1-3)GlcNAc
# How it was run: as §1
# [12] = target: Fuc(a1-2)[GalNAc(a1-3)]Gal(b1-4)GlcNAc(b1-2)Man
# How it was run: as §1
# [13] = target: Fuc(a1-2)[GalNAc(a1-4)]Gal(b1-4)GlcNAc
# How it was run: as §1
# [14] = target: Fuc(a1-3)[Gal(b1-4)]GlcNAc(b1-6)[Gal(b1-3)GlcNAc(b1-3)]Gal(b1-4)Glc
# How it was run: as §1
# [15] = target: Fuc(a1-3)[Gal3S(b1-4)]GlcNAc
# How it was run: as §1
# [16] = target: Gal(a1-3)Gal(b1-3)[Fuc(a1-4)]GlcNAc(b1-2)Man(a1-3)[Gal(a1-3)Gal(b1-3)[Fuc(a1-4)]GlcNAc(b1-2)Man(a1-6)]Man(b1-4)GlcNAc(b1-4)GlcNAc
# How it was run: as §1
# [17] = target: Gal(a1-3)Gal(b1-4)GlcNAc(b1-2)Man
# How it was run: as §1
# Gal(a1-3)GalNAc = target: Gal(a1-3)GalNAc
# How it was run: as §1
# [18] = target: Gal(a1-4)Gal(b1-3)GlcNAc(b1-2)Man(a1-3)[Gal(a1-4)Gal(b1-3)GlcNAc(b1-2)Man(a1-6)]Man(b1-4)GlcNAc(b1-4)GlcNAc
# How it was run: as §1
# Gal(b1-2)Gal = target: Gal(b1-2)Gal
# How it was run: as §1
# [19] = target: Gal(b1-3)GlcNAc(b1-3)Gal(b1-4)[Fuc(a1-3)]GlcNAc
# How it was run: as §1
# [20] = target: Gal(b1-3)[Fuc(a1-4)]GlcNAc(b1-6)GalNAc
# How it was run: as §1
# [21] = target: Gal(b1-4)GlcNAc(b1-2)Man(a1-3)[Gal(b1-4)GlcNAc(b1-2)Man(a1-6)][GlcNAc(b1-4)]Man(b1-4)GlcNAc(b1-4)[Fuc(a1-6)]GlcNAc
# How it was run: as §1
# [22] = target: Gal(b1-4)GlcNAc(b1-2)Man(a1-6)[GlcNAc(b1-2)Man(a1-3)]Man(b1-4)GlcNAc(b1-4)GlcNAc
# How it was run: as §1
# [23] = target: Gal(b1-4)GlcNAc(b1-3)Gal(b1-4)GlcNAc(b1-3)Gal(b1-4)GlcNAc
# How it was run: as §1
binder,measurement,setting,value
B1,glycan array binding signal (z-score),[1],-0.259
same,glycan array binding signal (z-score),Fuc(a1-2)Gal(b1-3)GlcNAc,0.14
same,glycan array binding signal (z-score),Fuc(a1-2)Gal(b1-4)Glc,0.021
same,glycan array binding signal (z-score),[2],-0.038
same,glycan array binding signal (z-score),[3],-0.529
same,glycan array binding signal (z-score),[4],3.88
same,glycan array binding signal (z-score),[5],3.71
same,glycan array binding signal (z-score),[6],2.26
same,glycan array binding signal (z-score),[7],3.76
same,glycan array binding signal (z-score),[8],2.84
same,glycan array binding signal (z-score),[9],3.64
same,glycan array binding signal (z-score),[10],-0.535
same,glycan array binding signal (z-score),[11],1
same,glycan array binding signal (z-score),[12],3.48
same,glycan array binding signal (z-score),[13],-0.537
same,glycan array binding signal (z-score),[14],0.008
same,glycan array binding signal (z-score),[15],-0.521
same,glycan array binding signal (z-score),[16],-0.204
same,glycan array binding signal (z-score),[17],0.378
same,glycan array binding signal (z-score),Gal(a1-3)GalNAc,-0.533
same,glycan array binding signal (z-score),[18],-0.534
same,glycan array binding signal (z-score),Gal(b1-2)Gal,-0.521
same,glycan array binding signal (z-score),[19],0.099
same,glycan array binding signal (z-score),[20],-0.515
same,glycan array binding signal (z-score),[21],-0.123
same,glycan array binding signal (z-score),[22],-0.108
same,glycan array binding signal (z-score),[23],0.937
